From the supplement of paper PMC7156485
± gives the standard deviation of the averaged measurements.

Assays:
Conditions in all cases: concentration: 10 µM; 24 h
TDF [1] = experiment: H1.0 immunofluorescence intensity relative to DMSO (% of DMSO); higher = stronger H1.0 induction, active = 120 or more
Method in brief: (§1)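 After 24 h at 37 °C with compounds at 10 µM, in triplicate, HCC1569 and TDF cells were fixed with 3.7% formaldehyde. Immunostaining used a rabbit anti-H1.0 antibody and an AlexaFluor 647 secondary, with DAPI, and six fields per well were imaged at ×10. H1.0 nuclear intensity or cell number is presented as percent of the plate control, from the median of replicates, with HCC1569 values smoothed for positional effects.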

HCC1569 [2] = experiment: H1.0 immunofluorescence intensity relative to DMSO (% of DMSO); higher = stronger H1.0 induction, active = 140 or more
Method in brief: as §1

HCC1569 [3] = experiment: cell number relative to DMSO (% of DMSO); higher = more cells (less growth inhibition / toxicity)
Method in brief: as §1

TDF [4] = experiment: as above
Method in brief: as §1
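Throughout, for H1.0 immunofluorescence intensity relative to DMSO: TDF is a line of transformed human dermal fibroblasts of mesenchymal origin.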
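Throughout, for cell number relative to DMSO: TDF denotes transformed human dermal fibroblasts of mesenchymal origin.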

Compound: CN(C)CCCN1c2ccccc2Sc2ccc(C(F)(F)F)cc21.Cl [Triflupromazine hydrochloride]
- H1.0 immunofluorescence intensity (TDF [1]): 110 (inactive)
- H1.0 immunofluorescence intensity (HCC1569 [2]): 113 (inactive)

Compound: c1cc(-c2cnn3cc(-c4ccc(N5CCNCC5)cc4)cnc23)c2cccnc2c1
- cell number (HCC1569 [3]): 22.7
- cell number (TDF [4]): 0.96
- H1.0 immunofluorescence intensity (HCC1569 [2]): 100 (inactive)

Compound: CCN(CC)CCCC(C)Nc1cc(/C=C/c2ccccc2Cl)nc2cc(Cl)ccc12 (stereo not given)
- cell number (HCC1569 [3]): 6.31
- cell number (TDF [4]): 1.01
- H1.0 immunofluorescence intensity (HCC1569 [2]): 102 (inactive)

Compound: CCC=CCC=CCC=CCC=CCC=CCC=CCCC(=O)OC(COCCCCCCCCCCCCCCCC)COP(=O)([O-])OCC[N+](C)(C)C (stereo not given)
- cell number (HCC1569 [3]): 105
- cell number (TDF [4]): 100
- H1.0 immunofluorescence intensity (TDF [1]): 95.7 (inactive)
- H1.0 immunofluorescence intensity (HCC1569 [2]): 101 (inactive)

Compound: CC(C(=O)O)c1cccc(C(=O)c2ccccc2)c1 (stereo not given) [Ketoprofen]
- H1.0 immunofluorescence intensity (TDF [1]): 88.8 (inactive)
- H1.0 immunofluorescence intensity (HCC1569 [2]): 101 (inactive)

Compound: S=C([S-])N1CCCC1.[NH4+] [Ammonium pyrrolidinedithiocarbamate]
- cell number (HCC1569 [3]): 87.9
- cell number (TDF [4]): 1.9
- H1.0 immunofluorescence intensity (HCC1569 [2]): 126 (inactive)

Compound: Cc1[nH]nc2ccc(-c3cncc(OCC(N)Cc4ccccc4)c3)cc12 (stereo not given)
- cell number (HCC1569 [3]): 58.8
- cell number (TDF [4]): 2.19
- H1.0 immunofluorescence intensity (HCC1569 [2]): 92 (inactive)

Compound: CN(C(=O)CCCOc1ccc2[nH]c(=O)ccc2c1)C1CCCCC1 [Cilostamide]
- cell number (HCC1569 [3]): 100.9 ± 0.88
- cell number (TDF [4]): 109 ± 5
- H1.0 immunofluorescence intensity (TDF [1]): 96.9 (inactive)
- H1.0 immunofluorescence intensity (HCC1569 [2]): 98.1 (inactive)

Compound: O=C(NC1=CNNC1=C1N=c2ccc(CN3CCOCC3)cc2=N1)NC1CC1
- cell number (HCC1569 [3]): 23.5
- cell number (TDF [4]): 2.95
- H1.0 immunofluorescence intensity (HCC1569 [2]): 58.9 (inactive)

Compound: Cc1ccc([N+](=O)[O-])cc1S(=O)(=O)N(C)N=Cc1cnc2ccc(Br)cn12.Cl.O.O [PI 3-Ka Inhibitor VIII]
- cell number (HCC1569 [3]): 45.7
- cell number (TDF [4]): 4.97
- H1.0 immunofluorescence intensity (HCC1569 [2]): 125 (inactive)
